Assay [1] in a line: NCI Yeast Anticancer Drug Screen. Data for the rad50 strain (AID 155).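 Note: 0% = growth of vehicle-only cultures of the same strain.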 Particulars: S. cerevisiae rad50 strain growth inhibition, active compounds read high; at 50.0 µM unless noted. An outline of the steps: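 Readout: growth inhibition relative to vehicle-treated cultures. Compound exposure was carried out in a genetically defined yeast strain deficient in DNA damage repair.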
A short description of assay [2]: NCI Yeast Anticancer Drug Screen. Data for the mec2-1 strain (AID 157). The conditions noted are these: S. cerevisiae mec2-1 strain, active compounds read high; at 50.0 µM unless noted. An outline of the steps:
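Growth inhibition is read against vehicle-treated controls after compound exposure of the mec2-1 yeast strain, which is defective in DNA damage repair or cell cycle control.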

A short description of assay [3]: NCI Yeast Anticancer Drug Screen. Data for the sgs1 mgt1 strain (AID 161).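 Note: 0% = growth of cultures given vehicle only.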 The conditions noted are these: S. cerevisiae sgs1 mgt1 strain, active compounds read high; at 50.0 µM unless noted. Put shortly:
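Compounds are added to genetically altered yeast, and growth is compared with cultures given vehicle alone to give percent inhibition.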

A short description of assay [4]: NCI Yeast Anticancer Drug Screen. Data for the cln2 rad14 strain (AID 165).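 Note: 0% = growth equal to vehicle treated cultures.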 Particulars: S. cerevisiae cln2 rad14 strain, active compounds read high; at 50.0 µM unless noted. Put shortly:
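Growth inhibition, relative to vehicle-treated controls, is the read-out. The test organism is a yeast strain with defined genetic alterations, cln2 rad14.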

Assay [5] can be described thus: NCI Yeast Anticancer Drug Screen. Data for the bub3 strain (AID 167). Particulars: S. cerevisiae bub3 mutant strain, active compounds read high; at 50.0 µM unless noted. An outline of the steps:
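Readout: yeast growth inhibition, expressed relative to vehicle-only wells. The test organism is a mutant strain from a panel with lesions in DNA repair or checkpoint genes.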

A short description of assay [6]: NCI Yeast Anticancer Drug Screen. Data for the mlh1 rad18 strain (AID 175). Particulars: S. cerevisiae mlh1 rad18 strain growth inhibition, active compounds read high; at 50.0 µM unless noted. An outline of the steps:
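Cells of a genetically altered yeast strain, deficient in DNA damage repair, were treated with compound. Their growth was then compared with that of vehicle-treated cultures to give inhibition.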

This is part of a sample that, as a whole, favours compounds with a hit. Of some 79,000 tested, about 15% had one in any assay. Values without a mark were called inactive. Active and inactive are the calls of the source. Cut-off read from the data, not from the text of the source: active = growth inhibition above about 70%; inactive = the rest.

As for `CCNC(=O)COc1ccc(Cl)c(C)c1`, the growth inhibition in assay [1] is -13.6%; in assay [2] it was -31.9%; in assay [3], -30.4%; in assay [4], -33.8%; in assay [5], -23.2%; in assay [6], -29.7%.

Take `BrC1(Br)C2CCCCCCC21` (stereo unspecified): the growth inhibition in assay [1] is -26.6%; in assay [2] it was 4.85%; in assay [3], 3.15%; in assay [4] it was -6.6%; in assay [5], -21.1%; in assay [6] it was -29.7%.

As for `CCNc1ncnc2c1nnn2CC`, the growth inhibition in assay [1] was -5.55%; in assay [2], -12.2%; in assay [3] it was -15.8%; in assay [4], -7.75%; in assay [5], -27.4%; in assay [6] it was 6.75%.

On to `COc1ccc(NC(Nc2ccc(OC)cc2)C(Cl)(Cl)Cl)cc1`, for which the growth inhibition was 15.1% in assay [1]; 9.5% in assay [2]; 13% in assay [3]; -11.2% in assay [4]; -4.55% in assay [5]; -8.6% in assay [6].

Consider `O=C1OCc2ccccc21`, for which the growth inhibition in assay [1] is 3.2%; in assay [2], 7.8%; in assay [3], 11.2%; in assay [4], -26.7%; in assay [5], -6.05%; in assay [6], 3.15%.

Turning to `CC(=O)Nc1cc(C)cc(CO)c1C`, the growth inhibition is 13.6% in assay [1]; -3.05% in assay [2]; -10.1% in assay [3]; -23.6% in assay [4]; -1.15% in assay [5]; -26.6% in assay [6].

Regarding `c1ccc(C2c3ccccc3CN2c2ccccc2)cc1` (stereo unspecified), the growth inhibition is 25.4% in assay [1]; 6.2% in assay [2]; 11.4% in assay [3]; 9.4% in assay [4]; 23.1% in assay [5]; 2.35% in assay [6].

For `OC(COc1cccc(C(F)(F)F)c1)CN1CCN(c2ccc(F)cc2)CC1` (stereo unspecified), the growth inhibition is 86.8% (active) in assay [1]; 88% (active) in assay [2]; 96.3% (active) in assay [3]; 88.5% (active) in assay [4]; 86.4% (active) in assay [5]; 92.2% (active) in assay [6].

Turning to `O=C(Cc1csc(-c2nc(CC(=O)NNc3ccccc3)cs2)n1)NNc1ccccc1`, the growth inhibition in assay [1] is 12.7%; in assay [2], -3.4%; in assay [3], -27.9%; in assay [4], -38.4%; in assay [5] it was 2.75%; in assay [6], -12.6%.

Regarding `O=NNc1ccc(S(=O)(=O)c2ccc3ccccc3c2)cn1`, the growth inhibition is 31.7% in assay [1]; 12.8% in assay [2]; -24.9% in assay [3]; -8.95% in assay [4]; -25.6% in assay [5]; -88.5% in assay [6].

Take `Cc1ccccc1C(=O)c1ccccc1C`: the growth inhibition is -16.3% in assay [1]; -9.95% in assay [2]; -7.2% in assay [3]; -34% in assay [4]; -1.55% in assay [5]; -9.9% in assay [6].

`Cc1ccc(S(=O)(=O)N2CCC(CCl)N(S(=O)(=O)c3ccc(C)cc3)CC2CCl)cc1` (stereo unspecified): the growth inhibition in assay [1] was 18.1%; in assay [2] it was 3.6%; in assay [3], 0.95%; in assay [4], -9.05%; in assay [5], 3.45%; in assay [6], 7.8%.

On to `COc1cccc(C2SCC(=O)N2c2ccc(-n3c(-c4ccccc4)nc4ccccc4c3=O)cc2)c1OC` (stereo unspecified), for which the growth inhibition was 11.9% in assay [1]; 26.4% in assay [2]; 0.9% in assay [3]; -9.7% in assay [4]; 22.4% in assay [5]; 26.9% in assay [6].

In the case of `Clc1ccccc1NN(Cc1ccncc1)c1ccccc1Cl`, the growth inhibition was 55.6% in assay [1]; 23.1% in assay [2]; 23.7% in assay [3]; 26.9% in assay [4]; 34.1% in assay [5]; 53.1% in assay [6].

For `CC(COc1ccc(C(C)(C)C)cc1)OC=O` (stereo unspecified), the growth inhibition in assay [1] is 14.2%; in assay [2] it was 3.2%; in assay [3], 19.4%; in assay [4] it was -12.9%; in assay [5], 16.1%; in assay [6], -6.4%.

Consider `CCOc1cc2c(cc1C(C)c1ccc(O)cc1)OCO2` (stereo unspecified), for which the growth inhibition is 99.5% (active) in assay [1]; 99.7% (active) in assay [2]; 99.7% (active) in assay [3]; 99.7% (active) in assay [4]; 99.5% (active) in assay [5]; 99.5% (active) in assay [6].

As for `CNC(=O)OCc1cc(C)cc(C)c1-c1ccco1`, the growth inhibition is -4.95% in assay [1]; -9.15% in assay [2]; 28.4% in assay [3]; 4% in assay [4]; 10.3% in assay [5]; 7.05% in assay [6].

`CNc1ccc(C=C2C=CC=C2)cc1`: the growth inhibition in assay [1] is 41.2%; in assay [2], 1.7%; in assay [3], 48.7%; in assay [4], 5.2%; in assay [5] it was 7.4%; in assay [6], 55.7%.

For `N#CCN1CCCCCC1`, the growth inhibition was -14.8% in assay [1]; -20.5% in assay [2]; -16.6% in assay [3]; 4.2% in assay [4]; -13.6% in assay [5]; 9.8% in assay [6].

As for `CCSC(SCC)C(NC(C)=O)C(O)C(O)C(O)CO` (stereo unspecified), the growth inhibition in assay [1] is 28.7%; in assay [2], 3.45%; in assay [3], 3.7%; in assay [4], 12.7%; in assay [5], 15.2%; in assay [6], 21.4%.

In the case of `CCCCC(C(=O)O)N(C)C` (stereo unspecified), the growth inhibition was -15.9% in assay [1]; -11.3% in assay [2]; -5.8% in assay [3]; -0.5% in assay [4]; 2.4% in assay [5]; -20.4% in assay [6].

Values taken from PubChem BioAssay (NCI).
